Bioassay records: PubChem, several laboratories
An excerpt weighted towards active compounds, which were near 0.54% of everything screened.
VHR inh abs: inhibitors of human VHR1 phosphatase (DUSP3); recombinant VHR phosphatase, pNPP absorbance; inhibition, % at 13.3 µM; 290,000 tested, 0.52% active; AID 1654; in the data active = inhibition above about 50%
RmlCD inh 1536: blocks M. tuberculosis RmlC and RmlD coupled enzymes. P9WH09+P9WH11. AID 1533. 160,000 tested, 0.03% active. inhibition, % at 3.6 µM. RmlC+RmlD coupled enzyme assay, percent inhibition; primary screen in compound mixtures; in the data active = inhibition mostly above about 34%, no sharp cut-off
Target sequence (P9WH09 whole entry, looked up): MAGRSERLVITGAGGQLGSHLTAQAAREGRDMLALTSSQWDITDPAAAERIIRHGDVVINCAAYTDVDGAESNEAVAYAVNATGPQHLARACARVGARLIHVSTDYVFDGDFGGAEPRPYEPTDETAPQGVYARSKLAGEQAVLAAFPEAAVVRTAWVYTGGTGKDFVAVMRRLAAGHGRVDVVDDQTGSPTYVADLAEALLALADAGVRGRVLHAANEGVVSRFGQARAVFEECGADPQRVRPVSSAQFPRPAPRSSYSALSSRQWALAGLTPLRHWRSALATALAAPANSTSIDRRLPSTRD
Target sequence (P9WH11 whole entry, looked up): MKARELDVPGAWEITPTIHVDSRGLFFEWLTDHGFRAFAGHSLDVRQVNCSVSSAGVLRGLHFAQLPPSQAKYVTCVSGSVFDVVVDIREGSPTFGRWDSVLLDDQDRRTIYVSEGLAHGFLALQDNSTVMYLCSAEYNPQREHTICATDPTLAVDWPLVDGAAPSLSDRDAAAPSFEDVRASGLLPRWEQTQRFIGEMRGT
Numbers stand for hits.

Results for Cc1ccc(SCC(=O)Nc2nnc(C(C)(C)C)s2)cc1 ?
VHR inh abs: 54

Results for COc1cccc(-c2c(NC(C)=O)n(C)c3ccccc3c2=O)c1 ?
VHR inh abs: inactive

What do the screens show for `Cc1cc(C)cc(NC(=O)c2cc(C)nc3ccccc23)c1`?
VHR inh abs: 58.7

What do the screens show for `Cc1cc(=O)[nH]c(N2CCCNCC2)n1`?
VHR inh abs: 54

What do the screens show for `O=C(Nc1ccccc1F)C1CCCN1S(=O)(=O)c1cccc2nsnc12` (stereo not drawn)?
VHR inh abs: inactive

Results for COC(=O)CSc1nc(C)c2c(n1)CCCC2 ?
VHR inh abs: inactive; RmlCD inh 1536: inactive

How did COc1cc(/C=C(/C#N)c2nc(-c3cc4ccccc4oc3=O)cs2)cc([N+](=O)[O-])c1O do in these assays?
VHR inh abs: 101; RmlCD inh 1536: inactive

Results for O=C1CC(c2ccc(F)cc2)CC(O)=C1C1NCCc2ccccc21 (stereo not drawn) ?
VHR inh abs: inactive; RmlCD inh 1536: inactive

Results for COCCC(=O)N1CCC(Oc2ccc(C(=O)N3CCCCCC3)cc2)CC1 ?
VHR inh abs: inactive

What do the screens show for `CN(C)CCCNc1ccc(-c2n[nH]c(=O)c3ccccc23)cc1[N+](=O)[O-]`?
VHR inh abs: 55.0

What do the screens show for `COc1ccc(Cl)cc1NC(=O)CSc1nc2ccsc2c(=O)n1CC1CCC(C(=O)O)CC1` (stereo not drawn)?
VHR inh abs: inactive

How did CN(C(=O)COC(=O)c1cc(S(=O)(=O)N2CCCCC2)ccc1N1CCOCC1)C1CCS(=O)(=O)C1 (stereo not drawn) do in these assays?
VHR inh abs: inactive; RmlCD inh 1536: inactive

What do the screens show for `O=C(CS(=O)c1ccc(C(F)(F)F)cc1[N+](=O)[O-])Oc1ccc(Cl)cc1` (stereo not drawn)?
VHR inh abs: 51.2

What do the screens show for `Cc1cc(C)cc(N(C(=O)CNC(=O)c2cccs2)C(C(=O)NC2CCCC2)c2cccnc2)c1` (stereo not drawn)?
VHR inh abs: inactive

How did CCOC(=O)C(CC)n1cnc2c(nnn2-c2cccc(OC)c2)c1=O (stereo not drawn) do in these assays?
VHR inh abs: 53

How did O=C(Nc1ccc(N2CCOCC2)cc1)c1ccc2nc(-c3ccco3)c(-c3ccco3)nc2c1 do in these assays?
VHR inh abs: inactive; RmlCD inh 1536: inactive

Results for S=C(Nc1cccc(Cl)c1)Nc1cccc2cnccc12 ?
VHR inh abs: 51; RmlCD inh 1536: inactive

What do the screens show for `CCOC(=O)c1c(C)oc2c1c(C=NCc1ccccn1)c(O)c1ccccc12`?
VHR inh abs: inactive; RmlCD inh 1536: inactive

How did Cc1cc2ncn(/N=C/c3ccc([N+](=O)[O-])o3)c2cc1C do in these assays?
VHR inh abs: 52; RmlCD inh 1536: inactive

How did Cc1cc(=O)oc2c(C)c(OCC(=O)NC3CC(C)(C)NC(C)(C)C3)ccc12 do in these assays?
VHR inh abs: inactive

What do the screens show for `O=C(CSc1nnc(CCCN2C(=O)c3cccc4cccc(c34)C2=O)n1-c1ccccc1)NCCCN1CCOCC1`?
VHR inh abs: inactive; RmlCD inh 1536: inactive

What do the screens show for `OCn1ncn(-c2ccccc2)c1=S`?
VHR inh abs: inactive

Results for CCCn1nc(NS(=O)(=O)c2cccc3nonc23)c2cc3cccc(C)c3nc21 ?
VHR inh abs: inactive

What do the screens show for `NC(=O)CSc1nnc(CNc2ccc(F)cc2)n1CC1CCCO1` (stereo not drawn)?
VHR inh abs: inactive

Results for O=C(CN1CCN(c2ccc(O)cc2)CC1)Nc1cc(S(=O)(=O)N2CCCCC2)ccc1Cl ?
VHR inh abs: 56; RmlCD inh 1536: inactive

How did CC(=S)/C=C1\Sc2ccccc2N1C do in these assays?
VHR inh abs: inactive; RmlCD inh 1536: inactive

What do the screens show for `O=C(Nc1ccc(F)cc1)c1ccc2c(=O)n(CC3CCCO3)c(=S)[nH]c2c1` (stereo not drawn)?
VHR inh abs: inactive

What do the screens show for `CCC1CCCCN1S(=O)(=O)c1ccc([N+](=O)[O-])cc1` (stereo not drawn)?
VHR inh abs: 51

What do the screens show for `CCCc1cc(=O)oc2c(C)c(OCC(=O)NC3CC(C)(C)NC(C)(C)C3)ccc12`?
VHR inh abs: 50

Results for O=C(COC(=O)C1CC2C=CC1C2)Nc1cccc(S(=O)(=O)N2CCCCCC2)c1 (stereo not drawn) ?
VHR inh abs: inactive; RmlCD inh 1536: inactive

How did COc1ccc(CNC(=O)[C@@H](NC(=O)C2CCN(C(=O)[C@@H](N)CC(C)C)CC2)C(C)C)cc1 do in these assays?
VHR inh abs: inactive

How did CCCc1cc(=O)oc2c(C)c(OCC(=O)NCCCN3CCOCC3)ccc12 do in these assays?
VHR inh abs: 53

What do the screens show for `O=C(COC(=O)c1cccnc1)Nc1ccccc1`?
VHR inh abs: 57

What do the screens show for `O=C(NCc1n[nH]c(=S)n1-c1ccc(F)cc1)c1ccco1`?
VHR inh abs: inactive; RmlCD inh 1536: inactive

What do the screens show for `CC(=O)OCCNC(=O)Cn1cnc2c1c(=O)n(C)c(=O)n2C`?
VHR inh abs: inactive; RmlCD inh 1536: inactive

What do the screens show for `O=C(CSc1nc2ccccc2o1)Nc1nccs1`?
VHR inh abs: inactive; RmlCD inh 1536: inactive

What do the screens show for `O=c1oc2ccc3ccccc3c2cc1-c1nnc(-c2ccccc2)o1`?
VHR inh abs: inactive; RmlCD inh 1536: inactive

How did O=C(c1ccc(Br)o1)N1CCN(C23CC4CC(CC(C4)C2)C3)CC1 do in these assays?
VHR inh abs: 55.5

Results for CCOC(=O)c1c(C)oc2c1c(C=NCC1CCCO1)c(O)c1ccccc12 (stereo not drawn) ?
VHR inh abs: 50.8; RmlCD inh 1536: inactive

How did Cc1ccc(NC(=O)Cn2ncc3c([nH]c4ccccc43)c2=O)cc1Cl do in these assays?
VHR inh abs: 58

How did O=C(NCCCN1CCOCC1)c1ccc2c(c1)N(Cc1cccc(Cl)c1)C(=O)c1ccccc1S2=O (stereo not drawn) do in these assays?
VHR inh abs: inactive

How did CCN1CCN(C(CNS(=O)(=O)c2ccc(C)cc2)c2cccnc2)CC1 (stereo not drawn) do in these assays?
VHR inh abs: 51

Results for O=C(c1ccc(Br)o1)N1CCN(c2ncccn2)CC1 ?
VHR inh abs: inactive; RmlCD inh 1536: inactive

How did COc1ccc(Cc2nnc(NC(=O)c3ccco3)s2)cc1 do in these assays?
VHR inh abs: inactive

How did O=C(COc1ccccc1Cl)NCCC1=CCCCC1 do in these assays?
VHR inh abs: inactive; RmlCD inh 1536: inactive

How did O=C(NC(Cc1ccccc1)C(=O)O)OCc1ccccc1 (stereo not drawn) do in these assays?
VHR inh abs: inactive

Results for Cc1ccc(C(=O)Nc2ccc(Nc3ccccc3)cc2)c(Cl)c1 ?
VHR inh abs: inactive

How did CC1CCCCN1S(=O)(=O)c1ccc([N+](=O)[O-])cc1 (stereo not drawn) do in these assays?
VHR inh abs: inactive

Results for Cc1cccc(OCC(=O)NCCNC(=O)c2cnccn2)c1 ?
VHR inh abs: inactive

How did CCC(C)(C)N(C(=O)CCC(=O)Nc1cc(C)on1)C(C(=O)NC(C)(C)C)c1ccc(OC)cc1 (stereo not drawn) do in these assays?
VHR inh abs: inactive

How did CNC(=O)c1cc2cc(OC)ccc2oc1=O do in these assays?
VHR inh abs: inactive; RmlCD inh 1536: inactive

How did O=C(/C=C/c1ccc(OC(F)F)cc1)Nc1cccc(S(=O)(=O)N2CCOCC2)c1 do in these assays?
VHR inh abs: inactive

What do the screens show for `Cc1ccc(N/C(N)=N/c2nc(CSc3ccc(C)cc3)cc(=O)[nH]2)cc1`?
VHR inh abs: inactive; RmlCD inh 1536: inactive

How did CCc1cc(=O)oc2c(C)c(OCC(=O)NCCCN3CCOCC3)ccc12 do in these assays?
VHR inh abs: inactive

What do the screens show for `N#C/C(=C\c1ccncc1)c1nc2ccccc2[nH]1`?
VHR inh abs: inactive; RmlCD inh 1536: 34
